Bioassay records as filed in PubChem BioAssay.
ALDH1A1 inh – blocks purified human ALDH1A1 activity | actives 7.3% (n = 220,000) | Purified ALDH1A1, NADH fluorescence, propionaldehyde substrate | P00352 | Potency, µM (series often up to 75.3 µM), for inactives: top-dose activity, negative = inhibition, actives largely listed as inhibitors; active = well fitted inhibition curve with a large enough effect, not every such curve was filed as active; inconclusive = small, poorly fitted or top-dose-only effect, or another doubt; inactive = no such curve, though single readings can be large or run the other way;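 note: potency is the fitted concentration of half-maximal effect; plate controls were no enzyme wells and a reference inhibitor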
Target sequence (P00352 whole entry, looked up): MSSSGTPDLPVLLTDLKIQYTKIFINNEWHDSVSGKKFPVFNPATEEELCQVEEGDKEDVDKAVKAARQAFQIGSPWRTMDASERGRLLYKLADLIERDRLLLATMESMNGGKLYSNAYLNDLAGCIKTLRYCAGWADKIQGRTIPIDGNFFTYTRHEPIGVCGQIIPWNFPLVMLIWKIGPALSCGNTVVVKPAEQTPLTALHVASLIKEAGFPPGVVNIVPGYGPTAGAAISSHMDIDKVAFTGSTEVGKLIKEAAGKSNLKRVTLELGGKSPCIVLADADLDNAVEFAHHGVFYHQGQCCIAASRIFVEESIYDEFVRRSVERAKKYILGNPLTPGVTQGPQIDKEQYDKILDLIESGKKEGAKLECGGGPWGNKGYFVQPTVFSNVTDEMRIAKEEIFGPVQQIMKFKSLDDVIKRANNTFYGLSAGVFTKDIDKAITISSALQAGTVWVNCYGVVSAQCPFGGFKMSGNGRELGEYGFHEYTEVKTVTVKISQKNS
HPGD inh – inhibitors of human 15-hydroxyprostaglandin dehydrogenase (HPGD); Potency, µM, without a hit: top-dose activity change, negative = inhibition, usual class: inhibitors; AID 894; P15428; purified HPGD, NADH fluorescence kinetic, PGE2 substrate; actives 4.3% (n = 150,000); active = well fitted inhibition curve with a large enough effect, not every such curve was filed as active; inconclusive = small, poorly fitted or top-dose-only effect, or another doubt; inactive = no such curve, though single readings can be large or run the other way; note: potency is the fitted concentration of half-maximal effect; % is set by controls: 0 for no effect and ±100 for the full control effect
Target sequence (P15428 whole entry, looked up): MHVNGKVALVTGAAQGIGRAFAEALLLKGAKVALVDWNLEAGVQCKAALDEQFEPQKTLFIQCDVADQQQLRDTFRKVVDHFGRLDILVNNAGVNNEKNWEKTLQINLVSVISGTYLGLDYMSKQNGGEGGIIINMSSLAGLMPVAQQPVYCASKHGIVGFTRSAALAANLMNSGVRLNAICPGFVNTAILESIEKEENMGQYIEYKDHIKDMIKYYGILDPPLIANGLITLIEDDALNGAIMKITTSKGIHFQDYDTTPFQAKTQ
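NADH formation kinetics: reaction with 30 uM PGE2 and 1 mM NAD+ (final), 20 nM enzyme, Tris-HCl pH 8 with Tween 20, after 15 min compound preincubation at room temperature. Fluorescence change, last versus first of five reads.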
CBFb-RUNX1 inh – inhibitors of human CBF-beta and RUNX1 interaction | 230,000 tested, under 10 active | AlphaScreen CBFb-His/RUNX1-biotin binding, biochemical | Potency, µM (doses to about 59.8 µM), for inactives: at the top dose activity, negative = inhibition, most hits filed as inhibitors | Q01196+Q13951 | AID 1477; note: % of control where 0% means no effect
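Inhibition was taken as any reduction in AlphaScreen signal from the CBF-beta–RUNX1 pair (His and biotin tags, 30 nM each), measured after compound (15 min) and bead (90 min) incubations at room temperature.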
HTT aggregate – mutant huntingtin aggregation inhibition. PC12 HttQ103-GFP aggregates, Acumen cytometry, 40 h. Potency, µM (titrated, usually from 46.1 µM), for inactives: top-dose activity change, negative = inhibition, most hits filed as inhibitors. actives 1.1% (n = 220,000). AID 1688; note: potency is the fitted concentration of half-maximal effect; % is set by controls: 0 for no effect and ±100 for the full control effect; nearly all actives have a fitted effect of over 60% in size
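Aggregate formation scored by laser-scanning cytometer (488 excitation, 500–530 emission) in lysed PC12 cells expressing Q103-GFP after 100 nM tebufenozide induction; library tested in dose series, with ATPLite reagent added in the multiplex.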
PNC inhibitor – inhibitors of perinucleolar compartment assembly | PC3M PTB-GFP, PNC prevalence imaging, 16 h; stronger effect = lower value | activity change (PNC), negative = inhibition, % at 10 µM | actives 3.1% (n = 140,000) | AID 2417;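 active = readout at or below -70, meaning at least 70% loss of cells showing the perinucleolar compartment, a nuclear body marking cancer cells; inconclusive = readout between -30 and a set limit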;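 note: plate controls were DMSO wells for no effect and camptothecin positive control wells for full effect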
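Compounds are pinned in duplicate onto adhered PC3M cells stably expressing GFP-tagged PTB and incubated 16 h at 37 C. Cells are then fixed, nuclei stained with Hoechst, and PNC-positive cells counted.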
HTT ATP protect – protects HTT-Q103 PC12 cells, measured by ATP; PC12 HTT-Q103 induced, cytoprotection, ATP luminescence, 40 h; Potency, µM (highest dose often 56.4 µM), for the others: cytoprotection (ATP increase), hits mostly activators; actives 0.14% (n = 230,000); AID 1471; note: potency is the fitted concentration of half-maximal effect; % of control where 0% means no effect; nearly all actives have a fitted effect of over 45% in size
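ATP quantification (ATPlite) reports survival of PC12 cells in which tebufenozide, 100 nM final, switches on Htt exon 1 with 103 glutamines linked to GFP; compounds are titrated.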
* marks the source's active call; other numbers are inactive results; u = inconclusive; x = no result given; [ ] = another dose, or the depositor's remark. A selection: hits, their analogues and other compounds. The true share with any hit is near 11%. Unless noted, calls come from the whole dose curve; as a rule, active = well fitted curve in the direction sought with a large enough effect; inconclusive = small, poorly fitted or top-dose-only effect, or another doubt; inactive = no such curve, though single readings can be large; an effect the other way counts as inactive or inconclusive.

SMILES	ALDH1A1 inh	HPGD inh	CBFb-RUNX1 inh	HTT aggregate	PNC inhibitor	HTT ATP protect
O=C(Nc1cc(Cl)ccc1N1CCCCC1)c1cccs1	-6%	-13%	-1%	-5%	-88*	13%
S=c1[nH]nc(C2CC2c2ccc(Cl)cc2)n1-c1ccc(Cl)cc1 (centres undefined)	0%	5µM*	-6%	21%	-16	x
O=C(C(=O)N1CCCc2ccccc21)N1CCCc2ccccc21	0%	0%	-20%	5%	u	16%[10 µM]
COc1ccc(-c2c(C3C4C=CCCC4(C)C(=O)N3Cc3ccccc3)ccc3ccccc23)cc1OC (centres undefined)	x	x	-12%	x	x	x
CC1CC(C)(C)CC2(C1)NC(=S)N(c1ccccc1)N2 (centres undefined)	16µM*	-9%	1%	0%	-17	17%[10 µM]
O=C(O)c1cnc(-c2ccccc2)nc1Sc1cccc(Cl)c1	-3%	22µM*	5%	10%	u	17%[10 µM]
Cc1cc(C)nc(Nc2ccc(N3CCOCC3)cc2)n1	-1%	-9%	1%	7%	u	-93%[0.074 µM]
CCn1c(SCC(=O)Nc2cc(C)on2)nnc1-c1c[nH]c2ccccc12	28µM*	x	6%	5%[9.22 µM]	x	-5%[10 µM]
Nc1cc(Cl)ccc1Oc1ccc(Cl)cc1	1.6µM*	22µM*	-2%	-9%	3	14%
O=C(Nc1ccccc1)N1CC2(CCN(C(=O)c3ccncc3)CC2)C1	-1%	-2%	x	x	x	0%
CC(C)(C)Sc1ccc([N+](=O)[O-])cc1C(=O)Nc1ccncc1	x	x	7%	13%[9.22 µM]	x	15%[10 µM]
FC(F)(F)c1ccccc1Cl	-21%	-4%	8%[21.7 µM]	x	x	-52%
O=C(Nc1ccccc1)N1CCCC2(CCN(C(=O)c3csnn3)CC2)C1	2%	0%	x	x	x	2%
CN(C)CCN(Cc1ccccc1)S(=O)(=O)c1cccc2cccnc12	x	x	x	x	x	2%
CC(=O)[C@H]1CC[C@H]2[C@@H]3C=CC4=CC(=O)CC[C@@]4(C)[C@H]3CC[C@]12C	u	-7%	1%[21.7 µM]	-2%[20.6 µM]	x	u
CCNc1ncc2nc(C)c(=O)n(C)c2n1	u	x	x	x	x	-48%
CCn1c(C(C#N)/C(=N\S(=O)(=O)c2cccs2)c2ccccc2)nc2ccccc21 (centres undefined)	10µM*	-7%	5%	-10%	10	6%[10 µM]
CC(=O)C1=C(C)NC(SCC(=O)c2ccccc2)=C(C#N)C1c1ccco1 (centres undefined)	20µM*	32µM*	9%	2%	11	-21%
CC[C@H](C)[C@H](NC(=O)[C@H](CCC(=O)O)NC(=O)[C@@H](N)CO)C(=O)N[C@@H](CCC(N)=O)C(=O)N[C@@H](CC(C)C)C(=O)N[C@@H](CCSC)C(=O)N[C@@H](Cc1cnc[nH]1)C(=O)N[C@@H](CC(N)=O)C(=O)N[C@@H](CC(C)C)C(=O)NCC(=O)N[C@@H](CCCCN)C(=O)N[C@@H](Cc1cnc[nH]1)C(=O)N[C@@H](CC(C)C)C(=O)N[C@@H](C)C(=O)N[C@@H](CO)C(=O)N[C@H](C(=O)N[C@@H](CCC(=O)O)C(=O)N[C@@H](CCCNC(=N)N)C(=O)N[C@@H](CCSC)C(=O)N[C@@H](CCC(N)=O)C(=O)N[C@@H](Cc1c[nH]c2ccccc12)C(=O)N[C@@H](CC(C)C)C(=O)N[C@@H](CCCNC(=N)N)C(=O)N[C@@H](CCCCN)C(=O)N[C@@H](CCCCN)C(=O)N[C@@H](CC(C)C)C(=O)N[C@@H](CCC(N)=O)C(=O)N[C@@H](CC(=O)O)C(=O)N[C@H](C(=O)N[C@@H](Cc1cnc[nH]1)C(=O)N[C@@H](CC(N)=O)C(=O)N[C@@H](Cc1ccccc1)C(=O)O)C(C)C)C(C)C	x	x	10%	x	x	x
Cc1occc1C(=O)N/N=C/c1ccccn1	28µM*	x	1%	0%[9.22 µM]	x	-5%[10 µM]
c1ccc(CCCCNCC2COc3ccccc3O2)cc1 (centres undefined)	u	x	-4%	-1%	x	0%
CCCc1nc(N2CCOCC2)c2sc(=S)n(-c3ccccc3)c2n1	10µM*	-4%	0%	-4%	-2	-25%
Cc1ccc(S(=O)(=O)NCC2CCC(C(=O)NCc3ccc4c(c3)OCO4)CC2)cc1 (centres undefined)	7.1µM*	-11%	10%	17%	1	-10%
CCc1nnc(N/N=C/c2ccc(N3CCC(C)CC3)c([N+](=O)[O-])c2)n1N	22µM*	-8%	-19%	-21%	1	-4%[10 µM]
CCNCCCNCCCCNCCCNCC	-3%	-10%	4%[21.7 µM]	x	x	11%
SMILES	ALDH1A1 inh	HPGD inh	CBFb-RUNX1 inh	HTT aggregate	PNC inhibitor	HTT ATP protect
CC(C)CNC(=O)C1CCN(c2ccc(S(=O)(=O)N3CCOCC3)cc2Cl)CC1	16%	16µM*	-3%	-19%	-20	-27%[10 µM]
N#CC1=C2SCN(Cc3ccccc3)CN2C(=O)CC1c1cccs1 (centres undefined)	11µM*	20µM*	-16%	-5%	-19	-9%
c1ccc2nc3c(nc2c1)c1ccccc1n3CCN1CCOCC1	-9%	-5%	17%	-33%	31	-27%
O=C(O)CSCC(=O)Nc1ccc(S(=O)(=O)N2CCCCC2)cc1	-4%	-7%	4%	-2%	13	-19%
O=C(CC(c1ccccc1)c1ccccc1)NCCO	2%	-10%	4%	23%	-1	9%
CCOc1ccc(C(=O)OCC(=O)Nc2ccc(SC(F)F)cc2)cc1OCC	2%	-7%	18%	u	39	-34%[10 µM]
CSc1ncccc1C(=O)OCc1ccc(COC(=O)c2cccnc2SC)cc1	-6%	-9%	5%	-12%	-108*	-1%
Cc1ncoc1C(=O)Nc1ccc(Oc2ccccc2)cc1	-7%	-18%	3%	-31%	35	-18%
c1ccc(Nc2nc(N3CCNCC3)nc(N3CCOCC3)n2)cc1	-10%	-3%	-1%	4%	-100*	2%[10 µM]
Cc1ccc(NC(=O)C(C)N2C(=O)c3ccccc3C2=O)cc1S(=O)(=O)N1CCOCC1 (centres undefined)	7%	x	-2%	24%	x	-39%
CC(C)(C(O)c1ccc([N+](=O)[O-])cc1)[N+](=O)[O-] (centres undefined)	u	-3%	-2%	x	x	0%
Cc1cccc(-c2n[nH]c(=S)n2/N=C/c2cccs2)c1	x	x	-14%	0%[9.22 µM]	x	5%[10 µM]
Cc1ccc(NC(=O)CCN2CCN(C/C=C/c3ccccc3)CC2)cc1C	14µM*	-13%	6%	u	0	-29%[0.074 µM]
C=CCC(C)(O)c1ccc(OC)cc1 (centres undefined)	-1%	-9%	12%	x	x	-30%
CC(=O)N1CCC(=NNS(=O)(=O)c2cccc([N+](=O)[O-])c2)CC1	11µM*	-14%	-6%	1%	-2	11%[10 µM]
CC(C)(C)NCc1ccccc1OCc1cccs1	5%	0%	1%	u	-10	-62%[10 µM]
CSCC[C@H](NC(=O)[C@H](CO)NC(=O)[C@H](Cc1ccc(O)cc1)NC(=O)[C@@H](N)CO)C(=O)N[C@@H](CCC(=O)O)C(=O)N[C@@H](Cc1cnc[nH]1)C(=O)N[C@@H](Cc1ccccc1)C(=O)N[C@@H](CCCNC(=N)N)C(=O)N[C@@H](Cc1c[nH]c2ccccc12)C(=O)NCC(=O)N[C@@H](CCCCN)C(=O)N1CCC[C@H]1C(=O)N[C@H](C(=O)NCC(=O)N[C@@H](CCCCN)C(=O)N[C@@H](CCCCN)C(=O)N[C@@H](CCCNC(=N)N)C(=O)N[C@@H](CCCNC(=N)N)C(=O)N1CCC[C@H]1C(=O)N[C@H](C(=O)N[C@@H](CCCCN)C(=O)N[C@H](C(=O)N[C@@H](Cc1ccc(O)cc1)C(=O)N1CCC[C@H]1C(=O)N[C@@H](CC(N)=O)C(=O)NCC(=O)N[C@@H](C)C(=O)N[C@@H](CCC(=O)O)C(=O)N[C@@H](CC(=O)O)C(=O)N[C@@H](CCC(=O)O)C(=O)N[C@@H](CO)C(=O)N[C@@H](C)C(=O)N[C@@H](CCC(=O)O)C(=O)N[C@@H](C)C(=O)N[C@@H](Cc1ccccc1)C(=O)N1CCC[C@H]1C(=O)N[C@@H](CC(C)C)C(=O)N[C@@H](CCC(=O)O)C(=O)N[C@@H](Cc1ccccc1)C(=O)O)C(C)C)C(C)C)C(C)C	x	x	6%	x	x	x
CSc1nnc(-c2cc(Br)ccc2N=Cc2c(C)[nH]n(-c3ccccc3)c2=O)c(=O)[nH]1	19µM*	x	-6%	23%[9.22 µM]	x	11%[10 µM]
Cc1cccc(OCC(=O)N/N=C\c2cc3c(cc2[N+](=O)[O-])OCO3)c1C	7.9µM*	-5%	-8%	5%	50	-11%[10 µM]
COC(=O)[C@@H](NC(=O)N1CCc2nc(-c3ccc(OC)cc3C)c3c(c2C1)CO[C@@H](c1ccccc1)C3)C(C)C	u	-8%	2%[13.1 µM]	x	x	19%[10 µM]
CCO[C@@H]1OC(C(=O)NCc2ccccc2)=C[C@H](c2ccc3c(c2)OCO3)[C@H]1CCCO	14µM*	x	8%	-3%[9.22 µM]	x	-7%[10 µM]
COC(=O)c1ccc(O)cc1	-6%	3%	11%	6%	x	-22%
O=C(O)c1ccc(Sc2nnc(-c3cccc(Br)c3)o2)c([N+](=O)[O-])c1	15%	14µM*	1%	4%	18	-4%
